Measurements from PubChem BioAssay (NCATS).
Records with an inconclusive call do not appear. Entries that show only a call come without a potency. Unmarked numbers belong to inactive results. Active and inactive are the calls of the source. Calls come from the whole dose curve; as a rule, active = well fitted inhibition curve with a large enough effect; inconclusive = small, poorly fitted or top-dose-only effect; inactive = no such curve, though single readings can be large or run the other way.

Key:
[1] = tested on: Zika virus NS2B-NS3 protease (unlinked complex); experiment: Primary screen GU Rhodamine qHTS for Zika virus inhibitors: Unlinked NS2B-NS3 protease assay (AID 1347159); note: nearly all actives have a fitted effect of over 60% in size
How it was run: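 Noncovalent NS2B hydrophilic domain–NS3 protease domain complex (25 nM) preincubated 15 min at room temperature with compounds (up to 114 microM) in 10 mM Tris-HCl pH 8.0, 0.01% Tween 20; 1.5 microM Rhodamine110 substrate added, fluorescence change over 15 min fitted to Hill equation.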

[2] = tested on: Zika virus NS2B-NS3 protease (linked construct); experiment: Primary screen NINDS Rhodamine qHTS for Zika virus inhibitors (AID 1347160); note: nearly all actives have a fitted effect of over 55% in size
How it was run: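 Purified linked NS2B-NS3 protease (NS2B hydrophilic domain joined to NS3 protease by flexible linker), 25 nM in 10 mM Tris-HCl pH 8.0, 0.01% Tween 20. Compounds titrated, 15 min preincubation at room temperature; 1.5 microM Rhodamine110 substrate, FITC fluorescence change over 15 min.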
Potency is the fitted concentration of half-maximal effect.

Compound | Potency [1] | Potency [2] | activity change, negative = inhibition [1] | activity change, negative = inhibition [2]
CC(C)C(NC(=O)c1ccc2ccccc2n1)C(=O)NC(CC(=O)O)C(=O)COc1c(F)cccc1F (centres undefined) | inactive | inactive | – | –
Cc1ccc(C(=O)N(CCCN)C(c2nc3cc(Cl)ccc3c(=O)n2Cc2ccccc2)C(C)C)cc1 (centres undefined) | inactive | inactive | – | –
C=C(F)c1sc(CNCCCNc2cc(=O)c3ccccc3[nH]2)c(C)c1Br | inactive | inactive | – | –
CN1CCN(Cc2ccc(-c3cnc4[nH]cc(-c5ccc6[nH]ccc6c5)c4c3)cc2)CC1 | inactive | inactive | – | –
COc1cc(O)cc(C)c1C(=O)O[C@H]1[C@@H](OC(C)=O)[C@H](n2ccc(=O)[nH]c2=O)O[C@@H]1CO | inactive | inactive | – | –
COC(=O)CC1CC(c2ccc(O)cc2)=NO1 (centres undefined) | inactive | inactive | – | –
C[C@H](N)C(=O)N[C@@H](Cc1ccc(O)cc1)C(=O)N1CCC[C@H]1C(=O)NCC(=O)N[C@@H](CCCCN)C(=O)N[C@@H](Cc1ccccc1)C(N)=O | – | – | 124% [at 19.1 µM] | 9.61% [at 10.7 µM]
COc1c2c(c(CO)c3c1C(=O)OC3)OC1(C)CCC3(O)C(C)(C)OC(=O)CCC3(C)C1C2 (centres undefined) | inactive | inactive | – | –
CC(C)/C=C1\NC(=O)C(C(C)C)n2c1nc1c(c2=O)C=CC=CO1 (centres undefined) | inactive | inactive | – | –
C=C(C(=O)O)C1CC(O)C2(C)CCCC(=C)C2C1 (centres undefined) | inactive | inactive | – | –
CC1COC2(OC3CC4C5CC(O[C@@H]6O[C@H](C)[C@@H](O[C@@H]7O[C@@H](C)[C@H](O)[C@@H](O)[C@H]7O)[C@H](O)[C@H]6O)C6CC(O)CCC6(C)C5CCC4(C)C3C2C)C(O)C1 (some centres undefined) | inactive | inactive | – | –
CC1(c2nc3c(C(N)=O)cccc3[nH]2)CCCN1 (centres undefined) | inactive | inactive | – | –
CC(=O)C=C=C1C(C)(C)CC(O[C@@H]2O[C@H](CO)[C@@H](O)[C@H](O)[C@H]2O)CC1(C)O (some centres undefined) | inactive | inactive | – | –
Cc1cc(Nc2nc(NC(C)c3ncc(F)cn3)ncc2Cl)n[nH]1 (centres undefined) | inactive | inactive | – | –
C=CC(=O)Nc1cccc(CN2C(=O)N(c3c(Cl)c(OC)cc(OC)c3Cl)Cc3cnc(NCCCCN(CC)CC)nc32)c1 | inactive | inactive | – | –
COC1CC(O[C@H]2CC[C@@]3(C)C(=CC[C@]4(O)C3[C@H](OC(C)=O)[C@@H](OC(=O)c3ccccc3)[C@]3(C)[C@@H](C(C)=O)CC[C@@]34O)C2)OC(C)C1OC1CC(OC)C(OC2CC(OC)C(OC3OC(C)C(OC4OC(CO)C(O)C(O)C4O)C(OC)C3O)C(C)O2)C(C)O1 (some centres undefined) | – | – | 25.7% [at 19.1 µM] | -1.64% [at 10.7 µM]
O=C(O)c1cc(I)ccc1NC(=O)[C@H](Cc1ccccc1)NCc1ccccc1 | 11.2 µM (active) | 15.8 µM (active) | – | –
CC(=O)NC1C(OC(C)(C)C2CCC3(C)C=C(C4CCC5C4(C)CC(O)C4OC(C(C)(C)O)CCC45C)CCC3O2)OC(CO)C(O)C1O (centres undefined) | inactive | inactive | – | –
CC1=C(C(=O)O)/C(=C\CO[C@@H]2O[C@H](CO)[C@@H](O)[C@H](O)[C@H]2O)C(OC(=O)/C=C\c2ccc(O)cc2)C1 (some centres undefined) | inactive | inactive | – | –
OCCc1ccc(O[C@@H]2O[C@H](CO)[C@@H](O)[C@H](O)[C@H]2O)cc1 | inactive | inactive | – | –
COc1ccc(N(C)c2nc(C)nc3ccccc23)cc1 | inactive | inactive | – | –
CC1CCC2(OC1)OC1CC3C4CC=C5CC(O)CC(O[C@@H]6OC[C@@H](O)[C@H](O)[C@H]6O)C5(C)C4CCC3(C)C1(O)C2C (some centres undefined) | inactive | inactive | – | –
CO[C@H]1C[C@@H]2CC[C@@H](C)[C@@](O)(O2)C(=O)C(=O)N2CCCC[C@H]2C(=O)O[C@H]([C@H](C)C[C@@H]2CC[C@@H](OP(C)(C)=O)[C@H](OC)C2)CC(=O)[C@H](C)/C=C(\C)[C@@H](O)[C@@H](OC)C(=O)[C@H](C)C[C@H](C)/C=C/C=C/C=C/1C | inactive | inactive | – | –
CC(C)=CCC/C(C)=C/CC/C(C)=C/COC1OC(COC2OCC(OC3OCC(O)C(O)C3O)C(O)C2O)C(O)C(OC2OC(C)C(OC3OC(C)C(OC4OCC(OC5OC(C)C(O)C(O)C5O)C(O)C4O)C(O)C3O)C(O)C2O)C1O (centres undefined) | – | – | 15.4% [at 19.1 µM] | -0.102% [at 10.7 µM]
C[C@@H]1O[C@@H](O[C@@H]2CO[C@@H](O[C@H]3CC[C@@]4(C)C(CC[C@]5(C)C4CC=C4[C@@H]6CC(C)(C)CC[C@]6(C(=O)O[C@@H]6O[C@H](CO)[C@@H](O)[C@H](O)[C@H]6O)CC[C@]45C)[C@]3(C)CO)[C@H](O)[C@H]2O[C@@H]2O[C@H](CO)[C@@H](O)[C@H](O)[C@H]2O)[C@H](O)[C@H](O)[C@H]1O (some centres undefined) | inactive | inactive | – | –
COc1ccc(CNC(=O)c2cc(-c3cncc(C)c3)ncc2-c2nccs2)nc1OC | inactive | inactive | – | –
CC(=O)O[C@H]1C[C@@]2(C)[C@@H](CC[C@H]3[C@@]4(C)C=CC(=O)[C@@H](C)[C@@H]4[C@H](O)C(=O)[C@@]32C)/C1=C(/CCC=C(C)C)C(=O)O | inactive | inactive | – | –
